# Source: PubChem BioAssay (National Center for Advancing Translational Sciences (NCATS))
# uPA generation: cell surface uPA generation inhibition. cell surface uPA generation assay, qHTS. Potency, µM (highest dose often 38.3 µM), without a hit: at the top dose activity change, negative = inhibition, actives largely listed as inhibitors. actives 0.31% (n = 330,000); active means well fitted inhibition curve with a large enough effect; inconclusive means small, poorly fitted or top-dose-only effect; inactive means no such curve, though single readings can be large or run the other way; tested in mouse RAW 264.7 cells; further: potency means the concentration at half of the fitted maximal effect; on the % scale 0 is the no-effect control and ±100 the full control effect; nearly all actives have a fitted effect of over 55% in size
# TGFb inhibitor: inhibitors of TGF-b signaling | HepG2 CAGA-GFP TGF-b/SMAD3 reporter, GFP fluorescence, 18 h; TGF-beta stimulated, 500 pg/mL final | Potency, µM (highest dose often 46.1 µM), without a hit: at the top dose activity, negative = inhibition, most hits filed as inhibitors | actives 1.2% (n = 410,000); further: potency means the concentration at half of the fitted maximal effect; on the % scale 0 is the no-effect control and ±100 the full control effect; nearly all actives have a fitted effect of over 65% in size
#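 Inhibition was scored as loss of TGF-beta-induced (500 pg/mL final, 18 hours, 37 degrees C) GFP in HEPG2 cells carrying a CAGA-GFP reporter, in DMEM with 1% FBS. Well GFP was summed per cell; Activity was normalised to unstimulated and stimulated DMSO wells, then concentration-response fitting.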
# HepG2 viability: kills HepG2 cells in TGF-b inhibitor counter-screen; AID 588856; HepG2 CAGA-GFP viability, ATP luminescence, 18 h; Potency, µM (highest dose often 46.1 µM), for inactives: at the highest dose activity change, negative = cytotoxicity, actives largely listed as cytotoxic; actives 0.76% (n = 410,000); further: potency means the concentration at half of the fitted maximal effect
#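 HepG2 CAGA-GFP cells (1000/well, DMEM with 1% FBS) received compound, then TGF-beta at 500 pg/mL final, and were incubated 18 hours at 37 degrees C. Viability was read by CellTiter-Glo luminescence. Media-only wells were set as complete cell-killing and DMSO as no toxicity.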
# ATXN2 expr inh: ATXN2 expression inhibition; actives 0.72% (n = 360,000); Potency, µM (highest dose often 57 µM), for inactives: at the highest dose activity change, negative = inhibition, usual class: inhibitors; HEK-293 ATXN2-luciferase reporter, luminescence, 24 h; further: potency means the concentration at half of the fitted maximal effect; on the % scale 0 is the no-effect control and ±100 the full control effect; nearly all actives have a fitted effect of over 55% in size
#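 qHTS (up to 57 uM final) was run with 24 h compound exposure of reporter cells at 37 °C. Each well was multiplexed: SteadyGlo luminescence measured ATXN2-luciferase expression after a fluorogenic Gly-Phe-AFC viability readout (25 uM final).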
# Giardia kill: kills Giardia lamblia. Giardia lamblia trophozoite viability. activity change, % at 7.66 µM, hits read low. actives 0.15% (n = 340,000); in the data active means activity change below about -80%; inconclusive means between about -30% and that limit;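 further: parasites exposed to compound for two days anaerobically before the ATP read; on the % scale 0 is the no-effect control and ±100 the full control effect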
#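 Luminescence from cellular ATP indicates surviving trophozoites (100 cells/well) following 48 hrs anaerobic compound treatment at 37 deg C; signal develops 15-30 min at room temperature.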
# S2 tox: viability counter-screen for ATXN expression inhibitors; AID 651635; Potency, µM (doses to about 56.7 µM), most hits filed as cytotoxic; actives 0.49% (n = 400,000); S2 cells (HEK-293 line with an ATXN2-luciferase reporter) viability, CellTiter-Fluor protease fluorescence, 24 h; further: potency means the concentration at half of the fitted maximal effect; nearly all actives have a fitted effect of over 40% in size
# * marks the source's active call; other numbers are inactive results; i = inactive; ? = inconclusive; · = not tested or not shown; ! = not active in a repeat. Rows were chosen to be rich in hits. Some 2.6% of all compounds tested hit in one or more screens of this group. Unless noted, the call rests on the fitted dose curve; in most records, active means well fitted curve in the direction sought with a large enough effect; inconclusive means small, poorly fitted or top-dose-only effect, or another doubt; inactive means no such curve, though single readings can be large; an effect the other way counts as inactive or inconclusive.
SMILES,uPA generation,TGFb inhibitor,HepG2 viability,ATXN2 expr inh,Giardia kill,S2 tox
COc1ccc(-c2cc(-c3cc(F)ccc3O)[nH]n2)cc1OC,·,-27%,-52%,99%,3,i
Cc1ccccc1CN1C(=O)C(O)(CC(=O)c2ccccc2)c2cc(Cl)ccc21 (stereo not given),·,?,20µM*,·,·,·
Cc1nnc(N=c2ssnc2Cl)o1,-8%,2.5µM*,-40%,?,1,?
O=c1c([N+](=O)[O-])cccn1Cc1ccccc1Cl,-12%,?,-23%,?,?,?
Cc1ccc(CSc2cn(CCNC(=O)c3cccs3)c3ccccc23)cc1,·,?,-24%,?,·,?
O=C(Nc1ccc(CN2CCOCC2)cc1)c1cc2ccccn2n1,?,-11%,-31%,22µM*,-15,i
O=c1[nH]c(CCl)nc2cc(-c3ccc(F)cc3)sc12,-18%,?,11µM*,?,?,i
NC(=O)CC(NC(=O)Cc1ccc(Br)cc1)c1ccc(NC2CCCC2)c([N+](=O)[O-])c1 (stereo not given),?,14%,4%,8.9µM*,16,?
CC(C)(C)n1ncc2c(=O)n(Cc3ccccc3SC(F)(F)F)cnc21,·,?,-21%,·,·,·
COc1ccccc1CN1CCN(S(=O)(=O)c2ccc(C)cc2)CC1,-11%,10%,6%,-9%,-13,i
Cc1cc(NC(=O)c2ccc3c(c2)OCCO3)no1,-16%,-2%,-24%,11µM*,-80*,i
CCOC(=O)c1ccc(N2C(=O)c3n[nH]c(-c4ccco4)c3C2c2ccccc2OC)cc1 (stereo not given),·,?,5µM*,?,·,?
CCOC(=O)c1ccc(N2C(=O)c3n[nH]c(-c4cccs4)c3C2c2cccc(F)c2)cc1 (stereo not given),·,?,-96%,·,·,·
N#Cc1nc(-c2ccc(OCc3ccc(Cl)cc3)cc2)oc1N1CCCCC1,·,-1%,-9%,·,23,·
COc1cccc(-c2nc(-c3ccccn3)no2)c1,-12%,6%,10µM*,?,?,i
O=C(O)c1ccc(C(=O)Nc2cccc3cccnc23)cc1,·,1%,-4%,·,-28,·
Clc1ccc(CSc2nc3ccncc3[nH]2)cc1,0.45µM*,4%,-59%,-12%,?,i
CC(=O)NCCc1nc2ccccc2n1CCCCOc1ccc(Cl)cc1,·,?,-41%,?,·,?
CC1CCN(c2ccc(-c3cccc(NS(=O)(=O)c4cccs4)c3)nn2)CC1,·,-18%,-33%,26%,·,?
CCCC1([C@H](O)C/C=C/[C@H]2[C@H](O)CC(=O)[C@@H]2CCCCCCC(=O)OC)CCC1,·,·,·,·,·,35µM*
O=C1C=C(Nc2ccc(O)cc2)C(=O)c2ccccc21,-7%,10µM*,11µM*,-25%,-14,?
C=C1CCC[C@]2(C)C[C@H]3OC(=O)C(CNC(C)CCCC(C)C)[C@H]3CC12 (stereo not given in full),-15%,11µM*,-46%,?,-4,?
C=CCn1nc([N+](=O)[O-])nc1Sc1cccc2cccnc12,-9%,3.2µM*,5.6µM*,22µM*,-3,·
COc1ccc(/C=N/NC(=S)Nc2cc(C(F)(F)F)ccc2Cl)cc1,-2%,9%,0.63µM*,-26%,-10,i
COc1ccc(C)c2sc(N(CCN(C)C)C(=O)/C=C/c3cccs3)nc12,?,?,11µM*,?,-17,?
SMILES,uPA generation,TGFb inhibitor,HepG2 viability,ATXN2 expr inh,Giardia kill,S2 tox
COc1cc(NS(=O)(=O)c2ccc3[nH]c4c(c3c2)CCCCCC4)cc(OC)c1,·,13µM*,-103%,?,·,?
CS(=O)(=O)c1ccc(C(=O)OCC(=O)NCc2cccs2)cc1[N+](=O)[O-],-14%,11µM*,-106%,?,5,?
Cc1ccnc2cc(Cl)cc(Cl)c12,·,14%,30%,·,·,·
CN1C(=O)c2ccccc2Sc2ccc(NC(=O)NCc3ccc(Cl)cc3)cc21,·,-3%,-3%,·,·,·
Nc1nc(N)nc(-c2ccc([N+](=O)[O-])o2)n1,-10%,0%,-19%,-31%,?,?
Cc1ccccc1C(=O)N1CC/C(=N\OS(=O)(=O)O)c2ccc(Cl)cc21,·,·,·,-2%,·,i
CCOC(=O)c1ccc(N2C(=O)c3n[nH]c(-c4ccco4)c3C2c2ccc(F)cc2)cc1 (stereo not given),·,?,22µM*,?,·,?
Cc1ccc(S(=O)(=O)/N=C2\C=C(NS(=O)(=O)c3ccccc3)C(=O)c3ccccc32)cc1,-1%,?,-40%,-31%,-1,20µM*
C=CC(=O)Oc1ccc(N2Cc3ccccc3C2=O)cc1,5µM*,?,-42%,·,-13,32µM*
CCC(=O)Nc1cc(ON=C(C)C)cc([N+](=O)[O-])c1,-3%,-1%,2%,-2%,-5,i
O=C(c1ccccc1)C(CN1CCCCC1)c1ccccc1 (stereo not given),-10%,?,-94%,20µM*,3,32µM*
O=C(c1ccccc1)c1ccccc1N1C(=O)C=CC1=O,-5%,?,-22%,?,0,·
O=C(Nc1cccc(Cl)c1)Nc1ccccc1C(=O)O,8.9µM*,-16%,-6%,·,-5,?
CCc1nc2ccc(C(=O)N3CCN(c4ccccc4)CC3)cn2c1N(C)CCC(C)C,·,13µM*,-89%,-1%,·,i
c1cncc(OC2CCN(Cc3ccc4c(c3)CN(Cc3ccc5c(c3)CCO5)CCO4)CC2)c1,·,·,·,·,·,i
C=C(/C=C/c1ccc(N(C)C)cc1)c1nc2ccccc2s1,·,-20%,-31%,·,·,·
O=C(c1ccco1)N1N=C(c2ccc(Br)cc2)CC1(O)C(F)(F)F (stereo not given),0%,7.9µM*,-41%,3%,-23,i
Cc1cc(SCc2sc(-c3ccc(C(F)(F)F)cc3)nc2C)ccc1OCC(=O)O,·,·,·,27%,·,·
C=CCn1c(SCC(=O)N(C(C)CC)C2CCS(=O)(=O)C2)nc2ccccc2c1=O (stereo not given),-2%,-2%,7.1µM*,13%,-23,i
CCCOCc1cc(CN2CCN(c3cccc(Cl)c3)CC2)c(O)c2ncccc12,·,?,-49%,·,·,·
CCNC(=S)Nc1cc(C)ccn1,-2%,-14%,1µM*,7%,16,i
O=C1/C(=C\c2ccc(O)cc2)SC(=S)N1Cc1ccccc1,-1%,?,-43%,-37%,53,i
CC(C)C(=O)N1CCC1(C)C(=O)NCc1cc(Cl)ccc1F (stereo not given),·,1%,-13%,-2%,·,i
CCOC(=O)c1cnc2ccc(OC)cc2c1NCCc1ccc(OC)c(OC)c1,-1%,16µM*!,-47%,28µM*!,-10,?
